# Source: paper PMC4552634, “A New Set of Chemical Starting Points with Plasmodium falciparum Transmission-Blocking Potential for Antimalarial Drug Discovery” (PLoS ONE, 2015)
# Read-outs that look alike come from different tables or passages of the source. Among all 13,000 compounds or so, about 3,200 (25%) showed an effect of 50% or more. The list shows a part of the results.
# Tested on: P. falciparum stage V gametocytes
# Design: BacTiter-Glo ATP luminescence viability of purified stage V gametocytes in 384-well plates, per cent inhibition versus DMSO
# Details: 48 h, 5 µM, inhibitor
Compound,% Inhibition [%],% Inhibition (% Inhibition) [%]
O=C(NCCCCN1CCN(CC=Cc2ccccc2)CC1)c1ccc(NC(=O)c2cc(Cl)cc(Cl)c2)cc1 [TCMDC-138216],-21.85,
CCc1c[nH]c2c(N3CCCS3(=O)=O)cc(C(=O)N[C@@H](Cc3ccccc3)[C@H](O)CNC3CCCCC3)cc12 [TCMDC-135169],49.22,
Cc1ccccc1OCCCN1CCN(CC(c2ccc(F)cc2)N2CCN(C(C)C)CC2)CC1 (stereo not drawn) [TCMDC-135492],-21.14,
Cn1nc(-c2ccc(CNC3CCc4ccccc43)cc2)c2cnc(NCCN3CCCC3)nc21 (stereo not drawn) [TCMDC-135033],65.68,
CNCCNCc1ccc(-c2ccc(-c3nc4ccc(F)cc4[nH]3)cc2)cc1 [TCMDC-132832],83.07,
COc1cccc(Nc2nc(Nc3cccc(C#N)c3)cc(-c3ccncc3)n2)c1 [TCMDC-133447],6.387,
O=[N+]([O-])c1cccc(-c2nc3cc(C4=NC5CCCCC5N4)ccc3[nH]2)c1 (stereo not shown) [TCMDC-137221],5.96,
COc1cc2nc(NCCc3ccccc3)nc(NCc3cc(C)no3)c2cc1OC [TCMDC-135435],96.72,
CCOC(=O)c1ccc(NC(=O)N[C@@H](Cc2ccc(O)cc2)C(=O)NC2CCN(Cc3ccc4c(c3)OCO4)CC2)cc1 [TCMDC-135257],-19.76,
CC(C)CNCc1ccc(-c2cccc(CNc3ccc4ncccc4c3)c2)cc1 [TCMDC-140719],58.47,
c1cc(C2=N[C@H]3CCCC[C@@H]3N2)ccc1OCCCOc1ccc(C2=N[C@@H]3CCCC[C@H]3N2)cc1 [TCMDC-137803],109.5,
COc1cccc(O)c1CNCC(O)c1cccc(C(F)(F)F)c1 (stereo not drawn) [TCMDC-140396],-36.87,
COc1cccc(NC(=O)NCCNc2ccnc(Nc3ccc(F)cc3)n2)c1 [TCMDC-133639],-6.43,
O=C(Nc1cccc(-c2nn3ccccc3c2-c2ccnc(Nc3cccc(F)c3)n2)c1)C1CCCCC1 [TCMDC-135770],-93.68,
O=C(NC1CCCC1)c1ccc(N2CCC(NCc3cccc(C(F)(F)F)c3)CC2)cc1 [TCMDC-124644],-9.577,
O=c1ccc2ccc(F)cc2n1CCN1CCC(NCc2ccc(-c3ccccn3)s2)CC1 [TCMDC-135133],2.874,
O=C(NCc1cccc(F)c1)c1ccc(O)c(-c2cc(Cl)cc(Cl)c2)c1 [TCMDC-140157],-3.983,
CN1CCc2cc(NS(=O)(=O)c3ccc(-c4ccc(Cl)s4)cc3)c(N3CCCCC3)cc2CC1 [TCMDC-141588],76.97,
CCNc1cc(C(=O)N[C@@H](Cc2ccccc2)[C@H](O)CNCCc2ccccc2)cc(N2CCCC2=O)c1 [TCMDC-141682],21.5,
Cc1cc(N2CCOCC2)nc2ccc(NC(=O)c3cccc([N+](=O)[O-])c3)cc12 [TCMDC-123601],0.6281,
CNCCNCc1cccc(-c2cccc(-c3nc4c(C)cccc4[nH]3)c2)c1 [TCMDC-132825],101.1,
CCNc1cc(C(=O)N[C@@H](Cc2ccccc2)[C@H](O)CN[C@H](C)c2ccccc2)cc(N2CCCC2=O)c1 [TCMDC-138822],64.41,
Cc1cccc2[nH]c(-c3ccc(-c4cccc(CN5CCN(c6ccncc6)CC5)c4)cc3)nc12 [TCMDC-132913],17.14,
O=C(Nc1cccc(-c2ccc(-c3nc4ccc(C(F)(F)F)cc4[nH]3)cc2)c1)c1csnn1 [TCMDC-136905],5.589,

Compound,% Inhibition [%],% Inhibition (% Inhibition) [%]
Cc1ccc(C(=O)Nc2cccc(CN3CCCN(Cc4ccc(O)cc4)CC3)c2)cc1 [TCMDC-141815],21.11,
CNC(=O)c1ccccc1Nc1nc(Nc2cccnc2)ncc1C [TCMDC-134211],33.23,
CN(C)c1cc(N/N=C/c2cc(Cl)ccc2O)nc(N(C)C)n1 [TCMDC-125812],-69.18,
COc1cc(CCCOc2c(N)nc(N)nc2N)cc(OC)c1OC [TCMDC-131361],8.778,
CC(C)N1CCC(Oc2ccc(CN3CCN(C(c4ccccc4)c4ccc(Cl)cc4)CC3)cc2)CC1 (stereo not shown) [TCMDC-132411],68.21,
CC(C)(C)c1ccc(CN2CCC(CNC(=O)c3cc(-c4ccccc4Cl)cs3)C2)cc1 (stereo not shown) [TCMDC-134445],95.91,
COc1ccc2ncc(F)c(CCN3CCC(NCc4cc(F)c5c(c4)OCCO5)CC3)c2n1 [TCMDC-135849],84.79,
Cc1[nH]c2ccc(O)cc2c1C1CCN(CC2CCN(C(=O)/C=C/c3ccc(Cl)c(Cl)c3)CC2)CC1 [TCMDC-140219],39.96,
c1cncc(-c2cc(N3CCCCC3)nc(-c3ccncc3)n2)c1 [TCMDC-125594],3.34,
COc1cc(Cc2cnc3nc(N)nc(N)c3c2C)cc(OC)c1OC [TCMDC-138058],-6.965,
COc1ccc(C(C(=O)NC2CCN(C[C@H](O)c3ccnc4ccc(OC)cc34)CC2)N2CCN(c3ccc(Cl)c(Cl)c3)CC2)cc1 (stereo partly shown) [TCMDC-141101],14.7,
CCn1c2c(c(=N)c3ccccc31)CCC2 [TCMDC-125756],-4.824,
Cc1[nH]nc2cc(Nc3ccnc(Nc4ccc(CN5CCOCC5)cc4)n3)ccc12 [TCMDC-138633],14.24,
O=C(c1cccc(-c2ccc(-c3nc4cc(C(F)(F)F)ccc4[nH]3)cc2)c1)N1CCCCC1CN1CCC(O)C1 (stereo not shown) [TCMDC-132345],-7.323,
O=[N+]([O-])c1ccc(-c2nc3cc(C4=NC5CCCCC5N4)ccc3[nH]2)cc1 (stereo not shown) [TCMDC-137220],5.239,
O=C(N[C@@H](Cc1ccccc1)C(=O)NCCN1CCCCC1)c1ccc(O)c(-c2ccc(Cl)c(Cl)c2)c1 [TCMDC-140859],10.94,
CN1CCN(c2ccnc3ccc(NC(=O)Nc4cccc5c(Br)cccc45)cc23)CC1 [TCMDC-139347],3.223,
O=C(C=Cc1ccccc1O)N1CCC(CN2CCC(c3c[nH]c4ccccc34)CC2)CC1 [TCMDC-139912],-49.08,
O=C(CSc1nc2ccccc2c(=O)n1CC1CCCO1)Nc1cc(C(F)(F)F)ccc1Cl (stereo not drawn) [TCMDC-123732],-97.98,
Cc1cc(C(=O)CN2C(=O)NC3(CCCc4ccccc43)C2=O)c(C)n1Cc1ccc(F)cc1 (stereo not drawn) [TCMDC-125057],-27.15,
COc1cccc2c(NCc3ccccc3)nc(NCCCN3CCCCC3C)nc12 (stereo not drawn) [TCMDC-137782],79.04,
Cc1onc(-c2ccccc2)c1-c1nc(NCc2ccccc2Cl)no1 [TCMDC-134205],-12.6,
CCc1ccnc2c(N3CCCC3=O)cc(C(=O)N[C@@H](Cc3ccccc3)[C@H](O)CNC3CCOCC3)cc12 [TCMDC-135882],-3.363,
CCCCCCOc1ccc(C(N)=NCc2ccccc2)c2c1CCCC2 [TCMDC-131554],15.01,

Compound,% Inhibition [%],% Inhibition (% Inhibition) [%]
COc1cc(C(=O)N2CCOC(CCN3CCC[C@H]3C(=O)Nc3ccccc3)(c3ccc(Cl)c(Cl)c3)C2)cc(OC)c1OC (stereo partly shown) [TCMDC-135571],90.6,
CCc1ccc(C2CCN(CCCCNC(=O)c3ccc(-c4ccc(Cl)cc4)cc3)CC2)c(O)c1 [TCMDC-138548],18.22,
CCn1c(=O)c(C(=O)Nc2cc(Cl)c(OC)cc2OC)nc2ccccc21 [TCMDC-125064],-72.41,
CCCC(C(CC1CCC(C)CC1)C(=O)NC(CCCNc1ncccn1)C(=O)Nc1nccs1)N(O)C=O (stereo not shown) [TCMDC-138160],11.06,
Cc1ccoc1C(=O)Nc1cccc(-c2cccc(-c3nc4ccccc4[nH]3)c2)c1 [TCMDC-136834],-43.19,
CC(c1cccc(Nc2nccc(-c3c(-c4cccc(NC(=O)c5c(F)cccc5F)c4)nn4ncccc34)n2)c1)S(C)(=O)=O (stereo not shown) [TCMDC-135696],-68.26,
CN(Cc1ccccc1)C1CCN(c2cc(NC(=O)c3cccc(F)c3)ccn2)CC1 [TCMDC-135000],-5.844,
Fc1cccc(COc2ccc(Nc3ncnc4sc(C#C[C@H]5CC[C@H](CN6CCOCC6)N5)cc34)cc2Cl)c1 [TCMDC-135417],-15.95,
CC(C)COc1ccc(Cl)cc1Cc1nc(-c2nc3ccc(CN4CCN(C)CC4)cc3[nH]2)co1 [TCMDC-136812],12.89,
COc1cc2nccc(Nc3ccc(NC(=O)c4ccc(C)cc4)c(O)c3)c2cc1OC.Cl [TCMDC-138197],20.08,
O=C(Nc1ccc(Cn2ncc(N3CCCNCC3)c(Cl)c2=O)cc1)Nc1ccc(C(F)(F)F)cc1 [TCMDC-133328],-22.6,
CC(C)(C)c1cc(C(=O)N2CCC(c3ccccn3)CC2)n(Cc2ccccc2)n1 [TCMDC-133770],-53.32,
CCCCc1cc(NC2CCN(C)CC2)nc(Nc2ccccc2)n1 [TCMDC-133994],6.593,
Cc1cc(N)nc2ccc(-c3ccc(CCN)cc3)cc12 [TCMDC-137786],103.4,
O=C(NCCCCN1CCCC2c3ccc(O)cc3CCC21)c1ccc(-c2ccccc2)cc1 (stereo not shown) [TCMDC-139084],,-62.82
O=C(/C=C/c1ccc(Cl)c(Cl)c1)NCCCCCCN1CCN(C(=O)Nc2ccc(Cl)c(C(F)(F)F)c2)CC1 [TCMDC-135836],-47.93,
COc1ccc2nc(C)cc(NN=Cc3ccc(F)cc3)c2c1 [TCMDC-123973],111.2,
FC(F)(F)COc1c(CNCCCCCCNCc2ccc3ccccc3c2OCC(F)(F)F)ccc2ccccc12 [TCMDC-137833],67.85,
Nc1ncc(-c2ccc3nccc(-c4ccncc4)c3c2)cc1S(=O)(=O)N1CCCCC1 [TCMDC-134265],97.23,
O=C(Cn1c(CCc2cccc(F)c2F)nc(=O)c2ccccc21)N(Cc1ccc(-c2ccc(C(F)(F)F)cc2)cc1)C1CCN(C2=NCCS2)CC1 [TCMDC-136537],107.4,
CCC1(CC)CN(c2ccccc2)c2ccc(O)cc2S(=O)(=O)C1CC(C)C (stereo not drawn) [TCMDC-137217],-89.07,
CCOc1ccc(-c2cc3nc(C4CCNCC4)c(C(=O)Nc4ccc(C)cc4Cl)cn3n2)cc1 [TCMDC-125296],121.3,
